Assay outcomes (PubChem BioAssay)
Shown are actives, neighbours in structure and some others; about 2.4% of the full set was active somewhere.
Cruzain inh Det: inhibitors of Trypanosoma cruzi cruzain with detergent | P25779 | purified cruzain, Z-FR-AMC fluorescence, 0.01% Triton | Potency, µM, for inactives: max response, negative = inhibition, hits mostly inhibitors | 0.43% of 200,000 active | AID 1478;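 further: plate controls were neutral wells for no effect and buffer without enzyme for full effect; nearly all actives have a fitted effect of over 40% in size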
Target sequence (P25779 123-467 limits assumed): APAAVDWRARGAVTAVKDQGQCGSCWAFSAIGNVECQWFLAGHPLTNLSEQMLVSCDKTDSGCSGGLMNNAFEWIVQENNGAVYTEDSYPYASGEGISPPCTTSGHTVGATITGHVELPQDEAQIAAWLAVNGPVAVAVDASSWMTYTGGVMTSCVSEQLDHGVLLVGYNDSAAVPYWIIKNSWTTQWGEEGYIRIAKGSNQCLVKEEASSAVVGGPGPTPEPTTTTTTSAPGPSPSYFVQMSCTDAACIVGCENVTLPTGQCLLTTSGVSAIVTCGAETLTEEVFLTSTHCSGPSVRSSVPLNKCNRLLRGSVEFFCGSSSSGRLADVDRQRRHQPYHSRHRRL
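Detergent-containing arm of a paired screen for aggregation-based inhibition: 0.01% Triton X-100 present. Cruzain at 1.5 nM cleaved 2 uM Z-FR-AMC at pH 5.5 with 5 mM DTT; AMC fluorescence gain over 60 s measured activity.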
Cruzain noTriton: cruzain (T. cruzi) inhibition without detergent; Potency, µM, for inactives: max response, negative = inhibition, hits mostly inhibitors; purified cruzain, Z-FR-AMC fluorescence, no detergent; 2.3% of 200,000 active; AID 1476;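 further: plate controls were enzyme without inhibitor for no effect and buffer without enzyme for full effect; nearly all actives have a fitted effect of over 40% in size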
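Purified cruzain at 1.5 nM, pre-incubated 15 min with compound at room temperature in 100 mM sodium acetate pH 5.5, 5 mM DTT, 0.00005% Triton X-100. Reaction started with 2 uM Z-FR-AMC; AMC fluorescence increase over 60 s gives rate.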
* hit, by the source's call; ? = inconclusive. The call rests on the fitted dose curve; in most records, active means well fitted curve in the direction sought with a large enough effect; inconclusive means small, poorly fitted or top-dose-only effect, or another doubt; inactive means no such curve, though single readings can be large; an effect the other way counts as inactive or inconclusive. Potency means the concentration at half of the fitted maximal effect.

SMILES	Cruzain inh Det	Cruzain noTriton
CCOc1ccc(NC(=O)CSc2ncc3c(n2)-c2ccccc2N(C)S3(=O)=O)cc1	1%	16%
COc1ccc(CNc2cc(-c3cccc(NS(C)(=O)=O)c3)ncn2)c(OC)c1	-3%	4%
COCc1nnc(NC(=O)CCC2CCCCC2)s1	2%	-5%
COc1cc(Cl)c(C)cc1NC(=O)c1nn(-c2ccc(C)cc2)c(=O)n(C)c1=O	0%	-2%
CCOP(=O)(OCC)C(C#N)=C1SCN(c2ccc(Cl)cc2)CS1	-9%	13µM*
COC(=O)c1ccc(CSc2nc3ccc(Cl)cc3[nH]2)o1	5%	-8%
Cc1noc(Cn2c(=O)c3cc4c(cc3n(CC(=O)Nc3ccc(C(C)C)cc3)c2=O)OCO4)n1	-9%	5%
O=C(NCCc1ccccc1Cl)c1ccc2c(c1)nc1n2CCOC1	3%	3%
O=C(NCCCc1nc2ccccc2n1Cc1ccccc1)C1CCCCC1	-6%	-7%
Cc1ccc(CNc2ncccc2-c2nc3cc(Cl)ccc3o2)cc1	-12%	10µM*
O=C(CSc1ccc(C(F)(F)F)cc1[N+](=O)[O-])Nc1ccc2ccccc2c1	-4%	13µM*
COc1cccc(Cn2c(=O)c(-c3ccc(F)cc3)nc3cnc(N4CCNCC4)nc32)c1	2%	5%
COc1ccc(-c2cc(C)no2)cc1S(=O)(=O)Nc1cccc(C(F)(F)F)c1	-7%	-2%
C=C[C@H](N)CCC(=O)O	3%	-5%
COc1ccc(/C=c2\sc3nc(-c4ccccc4)c(-c4ccccc4)n3c2=O)cc1OC	-19%	?
Cc1ccc(C)c(N2CCN(C(=O)c3cc(S(=O)(=O)N4CCCC4)c[nH]3)CC2)c1	-4%	?
Cc1nc(NC(=S)NC(=O)COc2ccc(Cl)cc2)ccc1Br	1%	?
O=C(O)COc1cccc(-c2ocnc2-c2nc(-c3ccccc3)c(-c3ccccc3)o2)c1	4%	7.9µM*
NNc1nc(-c2ccccc2)cc(-c2ccccc2O)n1	-5%	16µM*
COc1cc(OC)c(NC(=O)N2CCc3c(sc4c3CCCC4)C2c2ccccc2)cc1Cl (stereo not drawn)	0%	10µM*
Cc1ccc(S(=O)(=O)CC#CCOC(=O)c2ccc([N+](=O)[O-])cc2)cc1	14µM*	13µM*
CCOC(=O)c1c(NC(=O)c2ccc(S(=O)(=O)N(CCOC)CCOC)cc2)sc2c1CC(C)(C)NC2(C)C	-1%	-9%
CCN(CC)S(=O)(=O)c1ccc(C(=O)NCCSc2c(-c3ccccc3)[nH]c3ccccc23)cc1	2%	?
COc1ccc(CC(=O)Nc2ccc(-c3noc(-c4cccc(OC)c4)n3)cc2)cc1	3%	7.9µM*
CCC(C)(C)NC(=S)Nc1ccc(-c2nc3ccc(C)cc3s2)cc1	-2%	?
SMILES	Cruzain inh Det	Cruzain noTriton
Cc1cc(S(=O)(=O)NCc2ccccc2)ccc1OCC(=O)Nc1cccc([N+](=O)[O-])c1	-5%	25µM*
Cc1cccc(-n2c(O)c(C=Nc3ccc(O)cc3)c3ccccc3c2=O)n1	-11%	?
CCOc1ccc(-c2cc(CCCC(=O)NCCc3cc(OC)c(OC)c(OC)c3)no2)cc1	-3%	?
COc1ccc(OC)c(NC(=O)c2cc(-c3ccc(C)cc3O)n[nH]2)c1	-2%	-25%
c1ccc(-c2ccc(C3=Nn4c(nnc4-c4cc(-c5ccccc5)n[nH]4)SC3)cc2)cc1	1%	3.2µM*
CCOC(=O)COc1nc(N(C)C)nc(N(C)C)n1	12%	4%
Cc1ccc(S(=O)(=O)c2nnn3c2nc(NCc2ccc4c(c2)OCO4)c2sccc23)cc1C	-6%	25µM*
Cc1ccc(CNC(=O)c2c(-c3ccccc3F)noc2C)o1	1%	-17%
Cc1cccn2c(=O)c3cc(C(=O)NCC4CCCO4)c(=N)n(Cc4cccnc4)c3nc12 (stereo not drawn)	22µM*	?
COc1ccc(NC(=S)Nc2ccc(OCc3ccccc3)cc2)cc1OC	-8%	?
Cc1nc2nc(-c3ccccc3)cc(=O)n2[nH]1	1%	-3%
Cc1cc(OC(=O)c2cc(-c3ccc4c(c3)OCCO4)on2)ccc1Cl	-4%	7%
COc1ccc(-c2nc(-c3ccccc3)c(-c3cc([N+](=O)[O-])ccc3C)[nH]2)cc1O	-4%	7%
COC(=O)/C(=C/c1ccco1)NC(=O)c1ccccc1	-11%	7%
CC(=O)c1ccc(NC(=O)c2ccc3nc(-c4ccco4)c(-c4ccco4)nc3c2)cc1	14µM*	?
COc1ccc(OC)c(CCNC(=O)c2cnn(-c3ccccc3)c2-n2cccc2)c1	-6%	-3%
CC(/C=C1\SC(=S)N(CC(=O)N2CCN(c3ccccc3)CC2)C1=O)=C\c1ccccc1	-6%	10µM*
Cc1cc(C)n(/N=C/c2cccc([N+](=O)[O-])c2)c(=O)c1	0%	-13%
Cn1c(=O)c2[nH]c(COCc3nc4c([nH]3)c(=O)n(C)c(=O)n4C)nc2n(C)c1=O	3%	-1%
CC1CCN(S(=O)(=O)c2cn(CC(=O)Nc3cccc(C(F)(F)F)c3)c(=O)c3ccccc23)CC1	-5%	?
O=C(Cn1c(=O)n(Cc2ccco2)c(=O)c2c3c(sc21)CCCC3)Nc1ccccc1	-6%	25µM*
CC1CCCCC1NC(=O)COC(=O)c1ccccc1NC(=O)c1ccco1 (stereo not drawn)	3%	-1%
Cc1ccc2cc(CN(Cc3ccc4c(c3)OCO4)Cc3nnnn3Cc3ccco3)c(=O)[nH]c2c1	-10%	-3%
N[C@H](C(=O)O)C1[C@H](C(=O)O)[C@H]1C(=O)O (stereo partly drawn)	2%	-4%
COc1ccc(-c2ccc(C#N)c(SCC(=O)Nc3sc4c(c3C#N)CCC4)n2)cc1	-11%	13µM*
SMILES	Cruzain inh Det	Cruzain noTriton
CC(/C=C1\SC(=O)N(CC(=O)Nc2ccc(O)cc2)C1=O)=C\c1ccccc1	0%	13%
N#C/C(=C(/O)CSc1ccccc1C(=O)O)c1nc2ccccc2s1	4%	-3%
COc1ccc(Oc2nc3c(c(=O)n(C)c(=O)n3C)n2Cc2ccc(Cl)cc2Cl)cc1	1%	-7%
O=C(O)C1=CC(O)[C@@H](O)C(O)C1 (stereo partly drawn)	3%	-1%
O=C(N/N=C/c1ccccc1)c1ccc(CN2C(=O)c3cccc4cccc2c34)cc1	-2%	-68%
CC(C)(C)C1CCC2(CC1)Nc1cccc3cccc(c13)N2	-6%	25µM*
CCOC(=O)c1ccc(NC(=O)Nc2c[nH]c(=O)[nH]c2=O)cc1	2%	8%
Cc1ccc(SC/C(O)=C(\C#N)c2nc3ccccc3s2)cc1	1%	25µM*
Cc1cc(C)cc(OCC(=O)Nc2ccc(F)cc2)c1	0%	-19%
CCOc1ccc2c(c1)c(=O)c(C(=O)c1ccc3c(c1)OCO3)cn2Cc1ccc(F)cc1	-1%	-7%
CCCCCCc1cc2cc(-c3nnc(-c4ccc(C)cc4)o3)c(=O)oc2cc1O	3%	-1%
C/C(=N\N=C(/N)SC1CC(=O)N(c2ccc(Br)cc2)C1=O)c1cccs1 (stereo not drawn)	-8%	?
